This is an account of results in the supplement of paper PMC10037445.

Molecules are shown by their SMILES. In all, about 2,900 compounds were measured (“NF-kB SEAP reporter activity, fold change vs agonist alone”: median about 0.99, highest 2% from about 2.6 on). This excerpt belongs to a sample that is enriched for the highest values.

Test [1] deals with RAW-Dual. The experiment in a line: NF-kB SEAP reporter activity, fold change vs agonist alone; cytotoxicity flag (confluency mask): not cytotoxic; higher = enhanced NF-kB activity. In a few lines:
(§1)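 Reporter activity is given as fold change relative to agonist-alone wells. To measure it, 50 nL of library stock was pin-tooled onto RAW-Dual macrophages (50,000 cells/well, DMEM, 384-well plates), a PRR agonist followed 1 h later, and cells stayed at 37 °C, 5% CO2. Twenty hours on, supernatant was assayed for IRF (QuantiLuc luminescence) and NF-κB (QuantiBlue, 620 nm absorbance), and wells under 70% of agonist-control IncuCyte confluency in both mask sets were marked cytotoxic.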

Test [2] has as its system RAW-Dual. Kind of test: NF-kB SEAP reporter activity, fold change vs agonist alone; higher = enhanced NF-kB activity. In a few lines:
as §1

In test [3] the test system is RAW-Dual. Kind of test: NF-kB SEAP reporter activity, fold change vs agonist alone; cytotoxicity flag (confluency mask): cytotoxic (confluency <70% of control); higher = enhanced NF-kB activity. In a few lines: as §1
Setting [4] is: agonist: ODN 1826 (TLR9) 0.5 ug/mL.
The mark [5] stands for this setting: agonist: Pam2CSK4 (TLR2/6) 0.1 ug/mL.
Where [6] appears, read: agonist: Pam3CSK4 (TLR2/1) 0.1 ug/mL.
The mark [7] stands for this setting: library stock concentration (final ~1000-fold dilution): 10 mM, cytotoxicity flag (confluency mask): cytotoxic (confluency <70% of control), agonist: Imiquimod (TLR7) […].
The mark [8] stands for this setting: library stock concentration (final ~1000-fold dilution): 10 mM, cytotoxicity flag (confluency mask): cytotoxic (confluency <70% of control), agonist: MPLA (TLR4) […].
Where [9] appears, read: library stock concentration (final ~1000-fold dilution): 10 mM, cytotoxicity flag (confluency mask): not cytotoxic, agonist: Imiquimod (TLR7) […].
[10] abbreviates: library stock concentration (final ~1000-fold dilution): 10 mM, cytotoxicity flag (confluency mask): not cytotoxic, agonist: MPLA (TLR4) […].

Consider `Nc1ccccc1NC(=O)c1ccc(CNC(=O)OCc2cccnc2)cc1` (library stock concentration (final ~1000-fold dilution): 10 mM), for which the “NF-kB SEAP reporter activity” value was 1.22 in test [1] (agonist: LPS (TLR4) 0.1 ug/mL), 1.02 in test [1] (setting [4]), 1.07 in test [1] (setting [5]) and 1.14 in test [1] (setting [6]).
On to `Nc1ccccc1NC(=O)c1ccc(CNc2nccc(-c3cccnc3)n2)cc1`, for which the “NF-kB SEAP reporter activity” value in test [2] (setting [7]) was determined as 2.7; in test [2] (setting [8]) it was 2.58.
`Cc1ccc(NC(=O)c2ccc(CN3CCN(C)CC3)cc2)cc1Nc1nccc(-c2cccnc2)n1`: the entries for the “NF-kB SEAP reporter activity” value in test [2] (setting [9]) and in test [2] (setting [10]) were 1.31 and 1.69, respectively.
As for `O=P(O)(O)Oc1cccc2ccccc12` (library stock concentration (final ~1000-fold dilution): 10 mM), the “NF-kB SEAP reporter activity” value in test [1] (agonist: LPS (TLR4) 0.1 ug/mL) was 1.05; in test [1] (setting [4]), 0.917; in test [1] (setting [5]), 1.16; in test [1] (setting [6]), 0.879.
`O=P(O)(O)Oc1cccc2ccccc12`: in test [2] (setting [10]), the “NF-kB SEAP reporter activity” value is 1.08.
For the compound `O=C(/C=C/c1cncc(F)c1)c1c(-c2ccccc2)c2cc(Cl)ccc2[nH]c1=O` (library stock concentration (final ~1000-fold dilution): 10 mM), the “NF-kB SEAP reporter activity” value was 0.257 in test [3] (agonist: LPS (TLR4) 0.1 ug/mL), 0.212 in test [3] (setting [4]), 0.0981 in test [3] (setting [5]) and 0.253 in test [3] (setting [6]).
`O=C(/C=C/c1cncc(F)c1)c1c(-c2ccccc2)c2cc(Cl)ccc2[nH]c1=O`: the results for the “NF-kB SEAP reporter activity” value in test [2] (setting [7]) and in test [2] (setting [8]) were 0.157 and 0.259, respectively.
On to `COC1/C=C/OC2(C)Oc3c(C)c(O)c4c(O)c(c(/C=N/N5CCN(C6CCCC6)CC5)c(O)c4c3C2=O)NC(=O)/C(C)=C/C=C/C(C)C(O)C(C)C(O)C(C)C(OC(C)=O)C1C` (centres undefined) (library stock concentration (final ~1000-fold dilution): 10 mM), for which the “NF-kB SEAP reporter activity” value turned out to be 1.56 in test [1] (agonist: LPS (TLR4) 0.1 ug/mL), 0.892 in test [1] (setting [4]), 0.643 in test [1] (setting [5]) and 0.742 in test [1] (setting [6]).
`COC1/C=C/OC2(C)Oc3c(C)c(O)c4c(O)c(c(/C=N/N5CCN(C6CCCC6)CC5)c(O)c4c3C2=O)NC(=O)/C(C)=C/C=C/C(C)C(O)C(C)C(O)C(C)C(OC(C)=O)C1C` (centres undefined): the “NF-kB SEAP reporter activity” value was determined as 1.11 in test [2] (setting [9]) and 0.969 in test [2] (setting [10]).
As for `O=C(O)CC[C@@H](O)C(=O)O`, the “NF-kB SEAP reporter activity” value in test [2] (library stock concentration (final ~1000-fold dilution): 10 mM water, cytotoxicity flag (confluency mask): not cytotoxic, agonist: Imiquimod (TLR7) […]) is 0.93; in test [2] (library stock concentration (final ~1000-fold dilution): 10 mM water, cytotoxicity flag (confluency mask): not cytotoxic, agonist: MPLA (TLR4) […]), 1.07.
On to `O=C(O)CC[C@@H](O)C(=O)O` (library stock concentration (final ~1000-fold dilution): 10 mM water), for which the “NF-kB SEAP reporter activity” value in test [1] (agonist: LPS (TLR4) 0.1 ug/mL) is 1.44; in test [1] (setting [4]) it was 1.16; in test [1] (setting [5]), 1.17; in test [1] (setting [6]) it was 1.12.
The matching figures for `CC1(C)OCC(COC(=O)CCc2ccc(OCC(O)CNCCNC(=O)N3CCOCC3)cc2)O1.Cl` (centres undefined) (library stock concentration (final ~1000-fold dilution): 10 mM): 0.799, 0.908, 1.04 and 0.926.
In the case of `CC1(C)OCC(COC(=O)CCc2ccc(OCC(O)CNCCNC(=O)N3CCOCC3)cc2)O1.Cl` (centres undefined), the entries for the “NF-kB SEAP reporter activity” value in test [2] (setting [9]) and in test [2] (setting [10]) were 0.97 and 1.01, respectively.
For `CC(C)(C)OC(=O)Nc1ccc(-c2cc(C(=O)NCCCCCCC(=O)NO)no2)cc1`, the “NF-kB SEAP reporter activity” value in test [2] (setting [7]) is 0.912; in test [2] (setting [8]) it was 1.81.
With `CC(C)(C)OC(=O)Nc1ccc(-c2cc(C(=O)NCCCCCCC(=O)NO)no2)cc1` (library stock concentration (final ~1000-fold dilution): 10 mM), the “NF-kB SEAP reporter activity” value was 6.9 in test [3] (agonist: LPS (TLR4) 0.1 ug/mL), 1.11 in test [3] (setting [4]), 1.33 in test [3] (setting [5]) and 1.21 in test [3] (setting [6]).
Regarding `CC(C)C1C(=O)NC(CCCNC(=N)N)C(=O)NCC(=O)NC(CC(=O)O)C(=O)NC(Cc2ccccc2)C(=O)N1C.O=C(O)C(F)(F)F` (centres undefined) (library stock concentration (final ~1000-fold dilution): 10 mM), the “NF-kB SEAP reporter activity” value in test [1] (agonist: LPS (TLR4) 0.1 ug/mL) was determined as 0.99; in test [1] (setting [4]), 1.01; in test [1] (setting [5]), 0.985; in test [1] (setting [6]), 0.921.
On to `CC(C)C1C(=O)NC(CCCNC(=N)N)C(=O)NCC(=O)NC(CC(=O)O)C(=O)NC(Cc2ccccc2)C(=O)N1C.O=C(O)C(F)(F)F` (centres undefined), for which the figures for the “NF-kB SEAP reporter activity” value in test [2] (setting [9]) and in test [2] (setting [10]) were 0.977 and 1.11, respectively.
